Screening results deposited in PubChem by several laboratories.
This is a sample that favours compounds with a hit; in the whole collection about 0.67% have one here.
WNV protease inh = inhibitors of WNV NS2B-NS3 protease, primary screen, biochemical, fluorogenic substrate. fluorogenic substrate Ex360/Em465; stronger effect = lower value. z-score (no concentration beside the values). 65,000 tested, 0.18% active; in the data active = z-score below about -3
ROCK2 inh = inhibitors of human ROCK2 kinase, primary screen, biochemical, high-throughput, luminescence. purified ROCK2, Kinase-Glo ATP depletion luminescence. inhibition, % at 6 µM. 60,000 tested, 0.35% active;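 active = inhibition above the screen-wide mean inhibition plus 3 SD, cut at about 18% in these data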;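 note: plate controls were DMSO wells for no effect and Y-27632 control wells after no-enzyme background subtraction for full effect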
DUSP1 inh = MKP-1 phosphatase inhibitors, primary screen, biochemical, in vitro; recombinant MKP-1, OMFP hydrolysis fluorescence; AID 374, 2006; 65,000 tested, 0.15% active; Dual specificity protein phosphatase 1 (Homo sapiens), P28562; inhibition, %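 (compounds tested at a single concentration somewhere between 10 and 100 µM)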;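 active = inhibition above about 50%, limit read from the data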;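 note: 0% = DMSO max control wells and 100% = wells with enzyme stopped by NaOH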
PKA inh = inhibitors of human PKA kinase activity, primary screen, biochemical, ATP-depletion luminescence, Kemptide substrate | AID 524, 2006 | 65,000 tested, 0.1% active | inhibition, % at 6 µM | PKA Kemptide phosphorylation, Kinase-Glo ATP luminescence | cAMP-dependent protein kinase catalytic subunit alpha (Homo sapiens), P17612;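 active = inhibition above the screen-wide mean inhibition plus 3 SD, cut at about 21% in these data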
Cdc25B block = inhibitors of Cdc25B phosphatase catalytic domain, primary screen, biochemical, OMFP fluorescence; M-phase inducer phosphatase 2 (Homo sapiens), P30305; recombinant Cdc25B, OMFP fluorescence Ex485/Em525; inhibition, %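 (compounds tested at 10 µM final in the well)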; 65,000 tested, 0.1% active; AID 368, 2006; in the data active = inhibition above about 50%
Target sequence (P30305 whole entry, looked up, the tested form may be a part): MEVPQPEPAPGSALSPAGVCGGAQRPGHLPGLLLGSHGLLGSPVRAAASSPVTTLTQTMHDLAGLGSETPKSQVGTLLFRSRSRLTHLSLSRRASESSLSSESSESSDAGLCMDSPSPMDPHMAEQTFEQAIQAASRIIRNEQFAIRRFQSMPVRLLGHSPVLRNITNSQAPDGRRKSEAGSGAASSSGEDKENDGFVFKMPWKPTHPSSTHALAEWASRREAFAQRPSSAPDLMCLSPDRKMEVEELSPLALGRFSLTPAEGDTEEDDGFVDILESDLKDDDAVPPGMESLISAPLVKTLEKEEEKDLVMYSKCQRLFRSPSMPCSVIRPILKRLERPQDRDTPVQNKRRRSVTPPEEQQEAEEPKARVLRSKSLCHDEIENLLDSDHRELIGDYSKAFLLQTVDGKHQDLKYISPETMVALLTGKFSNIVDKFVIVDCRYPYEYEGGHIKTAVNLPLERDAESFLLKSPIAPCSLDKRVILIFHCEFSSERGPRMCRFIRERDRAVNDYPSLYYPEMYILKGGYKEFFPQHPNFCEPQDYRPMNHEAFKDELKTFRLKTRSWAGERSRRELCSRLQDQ
Active calls of the source: *; u = inconclusive; x = no result shown.

SMILES	WNV protease inh	ROCK2 inh	DUSP1 inh	PKA inh	Cdc25B block
CCSCCOC(=O)C1=C(C)NC2=C(C(=O)CCC2)C1c1coc2ccccc2c1=O (configuration not stated)	0.15	-6	50*	-8	-4
Cn1c(CSCc2ccc(Cl)c(Cl)c2)nnc1SCC(=O)Nc1nccs1	1.1	25*	-1	19	-5
c1ccc(Cn2ncc3c2ncn2nc(-c4ccncc4)nc32)cc1	0.67	9	-6	48*	-7
O=C(O)CSC1=NCCN1	-0.35	1	3	5	-6
COc1ccc(C(=O)c2no[n+]([O-])c2C(=O)c2ccc(OC)cc2)cc1	-0.0036	1	u	-4	1
CC1CCCCN1S(=O)(=O)c1ccc(C(=O)Nc2nnc(-c3ccccc3Cl)o2)cc1 (configuration not stated)	1.4	4	3	8	24
CCSc1ncc(C#N)c(=O)[nH]1	0.76	5	-5	5	4
c1cn(CCCNc2ncnc3nc[nH]c23)cn1	-0.79	40*	17	18	-6
COC(=O)c1cc(CSc2nnc(-c3ccccc3)c(-c3ccccc3)n2)oc1C	-0.09	-2	-8	-3	-23
CCC1CCCCN1c1nc(-c2cccc(OC)c2O)nc2ccccc12 (configuration not stated)	-0.44	11	-17	6	7
CN(C)c1nc2ccccc2c(N)c1-c1ccccc1	-0.02	4	-7	7	5
COC(=O)[C@H](C)NC(=O)Nc1ccccc1F	-1.1	0	-21	5	2
COc1ccc(C2CC(c3cccc(C)c3)n3ncnc3N2)cc1 (configuration not stated)	-4.1*	-1	-11	3	-16
CC(=O)OCCNc1cc(N2CCN(C)CC2)c2noc3c2c1C(=O)c1ccccc1-3	-0.47	8	-5	12	-6
COC(=O)c1ccc(CSc2nnc(SCc3ccc(C(=O)OC)o3)s2)o1	-3.5*	-1	15	0	3
CCC(=O)Nc1cc(C)c(NC(=O)C23CC4CC(CC(C4)C2)C3)cn1	-0.68	5	-5	2	-10
C1=C(c2ccccc2)CCN(c2ncnc3nc[nH]c23)C1	-0.34	24*	-4	18	-10
COc1ccc(S(=O)(=O)NCC2CCC(C(=O)NCc3ccco3)CC2)cc1 (configuration not stated)	0.47	7	-5	14	-6
c1ccc(Cn2ncc3c2ncn2c(-c4ccncc4)nnc32)cc1	0.86	14	-11	76*	-4
Cc1cc2c(N)cccc2nn1	1	-2	8	-3	52*
CCN(CC(=O)Nc1ccccc1OC)C(=O)C1CC2C=CC1C2 (configuration not stated)	-7.5*	6	7	9	-3
COc1ccccc1-n1c(C)nnc1SCC(N)=O	-1.1	5	-19	-2	-1
CCCN1C2CCCC1CC(NC(=O)NC1CCCCC1)C2 (configuration not stated)	0.44	4	-30	10	2
CCCC(=O)Nc1ccc(NC(=O)C23CC4CC(CC(C4)C2)C3)cn1	-4.8*	4	5	10	-7
CCC(=O)Nc1c(C#N)c2nc3ccccc3nc2n1-c1ccccc1C	2.5	2	-2	-2	5
SMILES	WNV protease inh	ROCK2 inh	DUSP1 inh	PKA inh	Cdc25B block
COc1cccc(C(=O)NC2(C(F)(F)F)N=C3SCCN3C2=O)c1 (configuration not stated)	-4.8*	5	-2	1	0
COc1ccc(N2CCN(c3ncnc4nc[nH]c34)CC2)cc1	1.7	24*	-2	16	-7
CCN(CC(=O)NC(=O)NCc1ccco1)Cc1nc2ccccc2c(=O)[nH]1	3.1	7	19	12	-1
CC1=C(C(=O)OCc2ccccc2)C(c2ccc(C)o2)C2=C(CCCC2=O)N1 (configuration not stated)	-1.1	3	5	1	-3
Cc1sc2nc3c4ccccc4c(NCc4ccco4)nn3c(=O)c2c1C	-3.3*	0	33	2	12
COc1ccc(CCn2nnnc2C(CC(C)C)N2CCN(c3ncccn3)CC2)cc1OC (configuration not stated)	0.79	-4	2	-4	-6
Cn1c(=O)oc2cc(S(=O)(=O)NCCC(=O)NC3CCCC3)ccc21	-0.95	4	52*	7	-19
CC(C)NCc1c(O)c(Br)cc2oc3c(c12)CCCC3	-4*	2	-26	-1	2
CCCCCc1ccc(CC(=O)O)cc1	0.74	7	3	7	-2
CCN(CC)C(=O)c1sc(NC(=O)Cc2cccs2)c(C#N)c1C	-4.4*	3	-18	5	2
CCOC(=O)CNC(=O)C(Cc1ccccc1)NS(=O)(=O)c1cccs1 (configuration not stated)	-3.4*	x	3	-5	-6
NC(=O)c1sc2nc3c(c(-c4ccco4)c2c1N)CCC3	-0.26	35*	1	9	-8
COc1ccc(OCC(O)COc2ccc(C(=O)O)cc2)cc1 (configuration not stated)	-1.2	2	1	3	-8
CCCCC1CCC(/C(N)=N/O)CC1 (configuration not stated)	1.2	2	-10	-3	-2
O=C(Nc1ccncc1)C1CCCN(S(=O)(=O)c2cccc3cccnc23)C1 (configuration not stated)	-0.79	75*	-2	11	3
COc1cc(C2C3CN(C)CC=C3C(C#N)=C(N)C2(C#N)C#N)ccc1OC(C)C (configuration not stated)	1.1	x	15	5	-3
Nc1nc(SCc2ccccc2)ns1	1.2	0	-13	5	-3
N#Cc1c(/N=C/c2cccs2)sc2c1CCCCC2	-1	25*	-12	6	-9
O=C(NCc1ccccc1)c1noc2c1CCCCC2	-0.82	3	-1	2	8
COC(=O)c1[nH]c2cc(OC)ccc2c1NC(=O)c1ccc2c(c1)OCO2	-5.6*	x	-4	1	-2
Cc1cc2ccccc2c(=O)n1CC(=O)Nc1ccc2c(c1)OCO2	-0.72	13	-16	22*	-2
CC(=O)c1ccc(OCC(O)COc2ccc(C(C)=O)cc2)cc1	-0.17	19*	-1	17	-10
COc1ccc(N2CCN(C(=O)c3cccc(Cn4cc(Cl)cn4)c3)CC2)cc1	0.78	4	9	2	-10
CCCN1C(=O)C2C(C(=O)Nc3cccc(OC)c3)C3C=CC2(O3)C1C(=O)NC1CCCCC1 (configuration not stated)	0.12	5	-9	14	0
C=CCOC(=O)C1=C(C)Nc2nc3ccccc3n2C1c1ccncc1 (configuration not stated)	-3.1*	0	31	4	-3
CCn1c(N)c(C(=O)NCC2CCCO2)sc1=S (configuration not stated)	-0.14	4	-9	-3	2
